Test results from publication PMC7862700, “An all-to-all approach to the identification of sequence-specific readers for epigenetic DNA modifications on cytosine”.

Assays:
Assay in all cases: DAPPL (digital affinity profiling via proximity ligation, sequencing); 10 mM Tris-HCl pH 7.5, 50 mM NaCl, 1 mM DTT, 4% glycerol, room temperature, 30 min; GST-TFs on glutathione beads, 16-mer random dsDNA library, 0.1% formaldehyde crosslink after washing; high values mean tight binding
Conditions in all cases: protein: recombinant; tags: N-terminal GST; dsDNA, one strand shown
[1] = target: T1, ERF (Homo sapiens, UniProt P50548 1-548)
T1 sequence: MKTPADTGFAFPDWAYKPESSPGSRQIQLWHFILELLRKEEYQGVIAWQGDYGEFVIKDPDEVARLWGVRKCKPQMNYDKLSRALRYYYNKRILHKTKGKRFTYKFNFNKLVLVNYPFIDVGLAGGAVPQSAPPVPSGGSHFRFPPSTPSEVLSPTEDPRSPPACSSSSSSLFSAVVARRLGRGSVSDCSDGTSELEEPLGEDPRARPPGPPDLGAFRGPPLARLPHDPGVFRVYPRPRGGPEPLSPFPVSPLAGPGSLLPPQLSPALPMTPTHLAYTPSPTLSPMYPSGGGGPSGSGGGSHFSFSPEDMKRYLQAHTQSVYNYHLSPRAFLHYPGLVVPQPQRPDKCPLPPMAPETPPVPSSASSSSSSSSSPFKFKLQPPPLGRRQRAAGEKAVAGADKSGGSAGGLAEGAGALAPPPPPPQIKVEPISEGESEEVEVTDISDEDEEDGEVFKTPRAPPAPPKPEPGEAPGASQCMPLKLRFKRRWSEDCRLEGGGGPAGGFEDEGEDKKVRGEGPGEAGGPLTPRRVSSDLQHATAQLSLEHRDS
Outline: (§1)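 Binding signal is defined as a hexamer's read frequency for one factor over its frequency for the tag-only sample. To obtain reads, GST-fused human transcription factors were expressed in yeast, captured on glutathione beads, barcoded with DNA and pooled with that sample. Pools met 200 nmole of a 16-mer random double-stranded DNA library in Tris/NaCl/DTT/glycerol buffer for 30 min at room temperature before washing, 0.1% formaldehyde crosslinking, proximity ligation (BsaI/T4 ligase, 1 h, 37 °C), PCR and Illumina NextSeq500 sequencing.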

[2] = target: T2, ETV3L (Homo sapiens, UniProt Q6ZN32 1-361)
T2 sequence: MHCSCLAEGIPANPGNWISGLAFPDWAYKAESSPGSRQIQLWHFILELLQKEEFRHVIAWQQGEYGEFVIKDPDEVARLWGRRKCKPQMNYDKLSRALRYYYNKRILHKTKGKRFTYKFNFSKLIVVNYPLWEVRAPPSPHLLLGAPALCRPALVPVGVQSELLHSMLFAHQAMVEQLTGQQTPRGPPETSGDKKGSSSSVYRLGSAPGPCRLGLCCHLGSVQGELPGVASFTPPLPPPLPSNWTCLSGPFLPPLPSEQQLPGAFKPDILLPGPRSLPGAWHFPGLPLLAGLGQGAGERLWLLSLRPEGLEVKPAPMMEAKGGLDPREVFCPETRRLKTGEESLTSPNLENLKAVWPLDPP
Outline: as §1

[3] = target: T3, ETS2 (Homo sapiens, UniProt P15036 1-469)
T3 sequence: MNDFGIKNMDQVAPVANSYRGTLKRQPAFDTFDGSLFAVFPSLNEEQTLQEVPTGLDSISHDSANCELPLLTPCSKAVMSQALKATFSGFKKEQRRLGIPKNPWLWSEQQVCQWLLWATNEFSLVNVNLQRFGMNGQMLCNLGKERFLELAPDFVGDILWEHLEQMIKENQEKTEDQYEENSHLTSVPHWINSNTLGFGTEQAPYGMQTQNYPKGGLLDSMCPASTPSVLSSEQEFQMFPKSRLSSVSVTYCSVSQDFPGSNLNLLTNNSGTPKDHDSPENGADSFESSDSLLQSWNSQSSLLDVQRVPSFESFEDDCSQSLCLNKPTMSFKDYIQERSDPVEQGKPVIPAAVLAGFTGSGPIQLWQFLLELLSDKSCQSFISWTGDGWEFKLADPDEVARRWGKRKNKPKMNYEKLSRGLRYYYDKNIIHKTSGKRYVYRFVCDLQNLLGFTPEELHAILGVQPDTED
Outline: as §1

[4] = target: T4, SPDEF (Homo sapiens, UniProt O95238 1-335)
T4 sequence: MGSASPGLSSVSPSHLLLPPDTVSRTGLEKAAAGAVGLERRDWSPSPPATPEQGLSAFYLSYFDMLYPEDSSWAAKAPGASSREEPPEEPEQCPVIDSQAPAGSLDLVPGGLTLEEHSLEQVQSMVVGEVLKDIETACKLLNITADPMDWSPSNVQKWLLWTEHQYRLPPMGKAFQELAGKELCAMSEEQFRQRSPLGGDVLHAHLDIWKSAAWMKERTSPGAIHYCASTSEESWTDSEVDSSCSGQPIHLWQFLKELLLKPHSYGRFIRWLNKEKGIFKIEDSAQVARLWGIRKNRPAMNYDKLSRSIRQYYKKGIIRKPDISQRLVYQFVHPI
Outline: as §1

[5] = target: T5, ETV7 (Homo sapiens, UniProt Q9Y603 1-341)
T5 sequence: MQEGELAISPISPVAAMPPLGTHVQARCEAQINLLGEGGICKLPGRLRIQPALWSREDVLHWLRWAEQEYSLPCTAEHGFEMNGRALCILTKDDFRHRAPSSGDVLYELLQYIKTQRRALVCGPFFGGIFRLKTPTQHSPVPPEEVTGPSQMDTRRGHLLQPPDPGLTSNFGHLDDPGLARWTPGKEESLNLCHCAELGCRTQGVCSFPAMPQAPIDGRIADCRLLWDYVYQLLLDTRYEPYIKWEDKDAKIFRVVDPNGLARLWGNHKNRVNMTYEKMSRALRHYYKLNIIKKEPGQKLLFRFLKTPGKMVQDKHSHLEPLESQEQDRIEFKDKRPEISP
Outline: as §1

[6] = target: T6, ELF5 (Homo sapiens, UniProt Q9UKW6-2 1-255)
T6 sequence: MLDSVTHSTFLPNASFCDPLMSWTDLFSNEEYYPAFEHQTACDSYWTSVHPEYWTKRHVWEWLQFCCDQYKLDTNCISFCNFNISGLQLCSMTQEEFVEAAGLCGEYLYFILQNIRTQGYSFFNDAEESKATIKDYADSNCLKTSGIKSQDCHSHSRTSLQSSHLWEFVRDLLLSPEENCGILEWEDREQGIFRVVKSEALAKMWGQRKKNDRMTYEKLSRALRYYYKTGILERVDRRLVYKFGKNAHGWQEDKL
Outline: as §1

[7] = target: T7, ETV3 (Homo sapiens, UniProt P41162-2 1-143)
T7 sequence: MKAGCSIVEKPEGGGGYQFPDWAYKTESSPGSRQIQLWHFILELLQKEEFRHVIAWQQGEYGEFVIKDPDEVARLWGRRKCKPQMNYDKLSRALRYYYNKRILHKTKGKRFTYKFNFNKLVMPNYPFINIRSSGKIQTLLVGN
Outline: as §1

[8] = target: ETV6 (Homo sapiens, UniProt P41212 1-452)
Outline: as §1

ETV6, sequence (P41212 whole entry): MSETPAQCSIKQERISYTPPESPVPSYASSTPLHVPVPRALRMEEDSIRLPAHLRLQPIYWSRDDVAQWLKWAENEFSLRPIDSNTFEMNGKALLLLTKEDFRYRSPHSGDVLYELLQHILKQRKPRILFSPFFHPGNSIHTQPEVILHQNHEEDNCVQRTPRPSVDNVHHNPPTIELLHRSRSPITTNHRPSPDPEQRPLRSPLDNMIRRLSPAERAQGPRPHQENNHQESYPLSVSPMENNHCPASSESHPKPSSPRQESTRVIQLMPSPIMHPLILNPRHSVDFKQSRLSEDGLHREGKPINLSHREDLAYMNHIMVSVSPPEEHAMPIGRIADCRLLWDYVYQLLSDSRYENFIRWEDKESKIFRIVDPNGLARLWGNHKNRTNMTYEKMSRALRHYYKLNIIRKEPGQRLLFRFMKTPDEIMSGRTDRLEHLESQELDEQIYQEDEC

| Sequence | binding signal [1] | binding signal [2] | binding signal [3] | binding signal [4] | binding signal [5] | binding signal [6] | binding signal [7] | binding signal [8] |
| --- | --- | --- | --- | --- | --- | --- | --- | --- |
| ACATGT | 1.15 fold enrichment (6-mer frequency, TF over GST control) | 1.19 fold enrichment (6-mer frequency, TF over GST control) | 1.15 fold enrichment (6-mer frequency, TF over GST control) | 1.19 fold enrichment (6-mer frequency, TF over GST control) | 1.16 fold enrichment (6-mer frequency, TF over GST control) | 1.12 fold enrichment (6-mer frequency, TF over GST control) | 1.16 fold enrichment (6-mer frequency, TF over GST control) | 1.14 fold enrichment (6-mer frequency, TF over GST control) |
| AATTGG | 1.26 fold enrichment (6-mer frequency, TF over GST control) | 1.33 fold enrichment (6-mer frequency, TF over GST control) | 1.33 fold enrichment (6-mer frequency, TF over GST control) | 1.31 fold enrichment (6-mer frequency, TF over GST control) | 1.42 fold enrichment (6-mer frequency, TF over GST control) | 1.35 fold enrichment (6-mer frequency, TF over GST control) | 1.28 fold enrichment (6-mer frequency, TF over GST control) | 1.44 fold enrichment (6-mer frequency, TF over GST control) |
| TTGCAC | 1.3 fold enrichment (6-mer frequency, TF over GST control) | 1.38 fold enrichment (6-mer frequency, TF over GST control) | 1.11 fold enrichment (6-mer frequency, TF over GST control) | 1.22 fold enrichment (6-mer frequency, TF over GST control) | 1.26 fold enrichment (6-mer frequency, TF over GST control) | 1.22 fold enrichment (6-mer frequency, TF over GST control) | 1.23 fold enrichment (6-mer frequency, TF over GST control) | 1.26 fold enrichment (6-mer frequency, TF over GST control) |
| ACCCCC | 1.08 fold enrichment (6-mer frequency, TF over GST control) | 1.16 fold enrichment (6-mer frequency, TF over GST control) | 1.15 fold enrichment (6-mer frequency, TF over GST control) | 1.1 fold enrichment (6-mer frequency, TF over GST control) | 1.08 fold enrichment (6-mer frequency, TF over GST control) | 1.12 fold enrichment (6-mer frequency, TF over GST control) | 1.21 fold enrichment (6-mer frequency, TF over GST control) | 1.06 fold enrichment (6-mer frequency, TF over GST control) |
| GTCCTC | 1.19 fold enrichment (6-mer frequency, TF over GST control) | 1.22 fold enrichment (6-mer frequency, TF over GST control) | 1.14 fold enrichment (6-mer frequency, TF over GST control) | 1.19 fold enrichment (6-mer frequency, TF over GST control) | 1.39 fold enrichment (6-mer frequency, TF over GST control) | 1.32 fold enrichment (6-mer frequency, TF over GST control) | 1.2 fold enrichment (6-mer frequency, TF over GST control) | 1.06 fold enrichment (6-mer frequency, TF over GST control) |
| AGTACT | 1.11 fold enrichment (6-mer frequency, TF over GST control) | 1.12 fold enrichment (6-mer frequency, TF over GST control) | 1.23 fold enrichment (6-mer frequency, TF over GST control) | 1.33 fold enrichment (6-mer frequency, TF over GST control) | 1.3 fold enrichment (6-mer frequency, TF over GST control) | 1.53 fold enrichment (6-mer frequency, TF over GST control) | 1.28 fold enrichment (6-mer frequency, TF over GST control) | 1.62 fold enrichment (6-mer frequency, TF over GST control) |
| GCCCTC | 1.26 fold enrichment (6-mer frequency, TF over GST control) | 1.09 fold enrichment (6-mer frequency, TF over GST control) | 1.24 fold enrichment (6-mer frequency, TF over GST control) | 1.08 fold enrichment (6-mer frequency, TF over GST control) | 1.22 fold enrichment (6-mer frequency, TF over GST control) | 1.1 fold enrichment (6-mer frequency, TF over GST control) | 1.17 fold enrichment (6-mer frequency, TF over GST control) | 1.05 fold enrichment (6-mer frequency, TF over GST control) |
| GATTTG | 1.12 fold enrichment (6-mer frequency, TF over GST control) | 1.18 fold enrichment (6-mer frequency, TF over GST control) | 1.14 fold enrichment (6-mer frequency, TF over GST control) | 1.19 fold enrichment (6-mer frequency, TF over GST control) | 1.15 fold enrichment (6-mer frequency, TF over GST control) | 1.05 fold enrichment (6-mer frequency, TF over GST control) | 1.1 fold enrichment (6-mer frequency, TF over GST control) | 1.09 fold enrichment (6-mer frequency, TF over GST control) |
| ATAAAC | 1.19 fold enrichment (6-mer frequency, TF over GST control) | 1.18 fold enrichment (6-mer frequency, TF over GST control) | 1.18 fold enrichment (6-mer frequency, TF over GST control) | 1.16 fold enrichment (6-mer frequency, TF over GST control) | 1.05 fold enrichment (6-mer frequency, TF over GST control) | 1.17 fold enrichment (6-mer frequency, TF over GST control) | 1.1 fold enrichment (6-mer frequency, TF over GST control) | 1.19 fold enrichment (6-mer frequency, TF over GST control) |
| CGACGC | 1.17 fold enrichment (6-mer frequency, TF over GST control) | 1.08 fold enrichment (6-mer frequency, TF over GST control) | 1.16 fold enrichment (6-mer frequency, TF over GST control) | 1.04 fold enrichment (6-mer frequency, TF over GST control) | 1.05 fold enrichment (6-mer frequency, TF over GST control) | 1.05 fold enrichment (6-mer frequency, TF over GST control) | 1 fold enrichment (6-mer frequency, TF over GST control) | 1.09 fold enrichment (6-mer frequency, TF over GST control) |
| CCTGCC | 1.3 fold enrichment (6-mer frequency, TF over GST control) | 1.24 fold enrichment (6-mer frequency, TF over GST control) | 1.23 fold enrichment (6-mer frequency, TF over GST control) | 1.31 fold enrichment (6-mer frequency, TF over GST control) | 1.33 fold enrichment (6-mer frequency, TF over GST control) | 1.35 fold enrichment (6-mer frequency, TF over GST control) | 1.28 fold enrichment (6-mer frequency, TF over GST control) | 1.36 fold enrichment (6-mer frequency, TF over GST control) |
| GCTGTA | 1.24 fold enrichment (6-mer frequency, TF over GST control) | 1.02 fold enrichment (6-mer frequency, TF over GST control) | 1.1 fold enrichment (6-mer frequency, TF over GST control) | 1.12 fold enrichment (6-mer frequency, TF over GST control) | 1.09 fold enrichment (6-mer frequency, TF over GST control) | 1.07 fold enrichment (6-mer frequency, TF over GST control) | 1.08 fold enrichment (6-mer frequency, TF over GST control) | 1.13 fold enrichment (6-mer frequency, TF over GST control) |
| GGAAAC | 1.19 fold enrichment (6-mer frequency, TF over GST control) | 1.32 fold enrichment (6-mer frequency, TF over GST control) | 1.3 fold enrichment (6-mer frequency, TF over GST control) | 1.29 fold enrichment (6-mer frequency, TF over GST control) | 1.34 fold enrichment (6-mer frequency, TF over GST control) | 1.7 fold enrichment (6-mer frequency, TF over GST control) | 1.42 fold enrichment (6-mer frequency, TF over GST control) | 1.66 fold enrichment (6-mer frequency, TF over GST control) |
| CGTCCT | 1.41 fold enrichment (6-mer frequency, TF over GST control) | 1.31 fold enrichment (6-mer frequency, TF over GST control) | 1.28 fold enrichment (6-mer frequency, TF over GST control) | 1.56 fold enrichment (6-mer frequency, TF over GST control) | 1.45 fold enrichment (6-mer frequency, TF over GST control) | 1.56 fold enrichment (6-mer frequency, TF over GST control) | 1.53 fold enrichment (6-mer frequency, TF over GST control) | 1.47 fold enrichment (6-mer frequency, TF over GST control) |
| CGTCCG | 1.32 fold enrichment (6-mer frequency, TF over GST control) | 1.19 fold enrichment (6-mer frequency, TF over GST control) | 1.28 fold enrichment (6-mer frequency, TF over GST control) | 1.48 fold enrichment (6-mer frequency, TF over GST control) | 1.37 fold enrichment (6-mer frequency, TF over GST control) | 1.44 fold enrichment (6-mer frequency, TF over GST control) | 1.22 fold enrichment (6-mer frequency, TF over GST control) | 1.34 fold enrichment (6-mer frequency, TF over GST control) |
